In PubChem BioAssay (NCATS):
Results filed as inconclusive are left out. Active and inactive are the calls of the source. Unless noted, the call rests on the fitted dose curve; in most records, active means well fitted curve in either direction with a large enough effect (not every such curve was filed as active); inconclusive means small, poorly fitted or top-dose-only effect, or another doubt; inactive means flat fitted curve, though single readings scatter.

What was measured:
[1] = AP1 Signaling Pathway (AID 357); settings: ME-180 AP-1-bla reporter, EGF-induced, beta-lactamase ratio, 5 h; at 7.69 µM (top of the series) unless noted;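 further: ME-180 reporter cells stimulated with EGF at its EC50 level; on the % scale 0 is the no-effect control and ±100 the full control effect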
Procedure, shortened: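 AP-1-bla ME-180 cells, Opti-MEM + 0.5% dialyzed FBS, plated overnight 37 °C. Cpd titration + EC50 EGF, 5 h 37 °C. CCF4 2.5 h RT; ex 405, em 460/530 ratio → %activity, AC50.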

[2] = molecular target: Cytochrome P450 1A2 (Homo sapiens) (UniProt P05177); test: p450-cyp1a2 (AID 410; calls by dose curve; further: potency means the concentration at half of the fitted maximal effect;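 on activity change, negative = inhibition: -100% = full effect of reference inhibitor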)
Sequence of Cytochrome P450 1A2 (Homo sapiens) (P05177 whole entry, looked up): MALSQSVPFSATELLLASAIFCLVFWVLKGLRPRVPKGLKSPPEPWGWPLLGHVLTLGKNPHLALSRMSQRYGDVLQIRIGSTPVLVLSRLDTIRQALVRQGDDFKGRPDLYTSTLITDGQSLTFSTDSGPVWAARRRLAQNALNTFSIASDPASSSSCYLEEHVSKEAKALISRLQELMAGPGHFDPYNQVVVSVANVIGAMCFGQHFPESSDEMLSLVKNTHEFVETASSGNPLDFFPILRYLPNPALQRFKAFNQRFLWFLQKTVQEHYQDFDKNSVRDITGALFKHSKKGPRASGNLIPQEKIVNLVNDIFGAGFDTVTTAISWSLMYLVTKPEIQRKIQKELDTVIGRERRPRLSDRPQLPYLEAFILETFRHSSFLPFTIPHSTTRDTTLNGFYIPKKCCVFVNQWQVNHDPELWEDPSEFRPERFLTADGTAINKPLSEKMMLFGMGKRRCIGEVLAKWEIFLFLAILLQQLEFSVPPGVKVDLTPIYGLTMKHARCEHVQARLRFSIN
Procedure, shortened: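 Human CYP1A2 (20nM) demethylated Luciferin-ME at its Km (100uM) in 100mM KPO4. After 10 min compound preincubation, NADPH regeneration ran the reaction 60 min at room temperature. Luciferin was read by luminescence, normalized to 57 uM furafylline.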

[3] = NFAT Signaling Pathway (AID 444); settings: Jurkat NFAT-bla M1, carbachol, beta-lactamase ratio, 5 h; at 7.69 µM (top of the series) unless noted;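 further: carbachol stimulus at about its EC50 of 1 µM final; on the % scale 0 is the no-effect control and ±100 the full control effect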
Procedure, shortened: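 Jurkat cells carrying an NFAT-driven β-lactamase reporter and co-transfected muscarinic M1 receptor were treated with compound plus carbachol (1 uM final, an EC50 level) for 5 h at 37 °C. CCF4 loading followed for 1 h at RT; 460/530 nm ratio gave %activity.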

[4] = Stat Signaling Pathway (AID 446); settings: ME-180 (cervical carcinoma) SIE beta-lactamase reporter, IL-6 stimulated, 5 h; at 7.69 µM (top of the series) unless noted;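 further: ME-180 cervical cancer cells given 40 pM IL-6 alongside compound; SIE-controlled beta-lactamase reporter measured as 460/530 nm FRET emission ratio; on the % scale 0 is the no-effect control and ±100 the full control effect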
Procedure, shortened: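 IL-6/STAT signaling read in ME-180 cells via an SIE beta-lactamase reporter. Stimulus was 40 pM IL-6 (its AC50) for 5 hrs, so both activation and inhibition register.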

[5] = molecular target: Glucocorticoid receptor (Homo sapiens) (UniProt P04150); test: GR-GFP Redistribution (AID 450;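 active means compounds whose dose series gives a full or clear partial fitted curve of increased nuclear translocation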; further: potency means the concentration at half of the fitted maximal effect); settings: U2OS GR-GFP nuclear translocation, laser cytometry, 2 h
Sequence of Glucocorticoid receptor (Homo sapiens) (P04150 whole entry, looked up, the tested form may be a part): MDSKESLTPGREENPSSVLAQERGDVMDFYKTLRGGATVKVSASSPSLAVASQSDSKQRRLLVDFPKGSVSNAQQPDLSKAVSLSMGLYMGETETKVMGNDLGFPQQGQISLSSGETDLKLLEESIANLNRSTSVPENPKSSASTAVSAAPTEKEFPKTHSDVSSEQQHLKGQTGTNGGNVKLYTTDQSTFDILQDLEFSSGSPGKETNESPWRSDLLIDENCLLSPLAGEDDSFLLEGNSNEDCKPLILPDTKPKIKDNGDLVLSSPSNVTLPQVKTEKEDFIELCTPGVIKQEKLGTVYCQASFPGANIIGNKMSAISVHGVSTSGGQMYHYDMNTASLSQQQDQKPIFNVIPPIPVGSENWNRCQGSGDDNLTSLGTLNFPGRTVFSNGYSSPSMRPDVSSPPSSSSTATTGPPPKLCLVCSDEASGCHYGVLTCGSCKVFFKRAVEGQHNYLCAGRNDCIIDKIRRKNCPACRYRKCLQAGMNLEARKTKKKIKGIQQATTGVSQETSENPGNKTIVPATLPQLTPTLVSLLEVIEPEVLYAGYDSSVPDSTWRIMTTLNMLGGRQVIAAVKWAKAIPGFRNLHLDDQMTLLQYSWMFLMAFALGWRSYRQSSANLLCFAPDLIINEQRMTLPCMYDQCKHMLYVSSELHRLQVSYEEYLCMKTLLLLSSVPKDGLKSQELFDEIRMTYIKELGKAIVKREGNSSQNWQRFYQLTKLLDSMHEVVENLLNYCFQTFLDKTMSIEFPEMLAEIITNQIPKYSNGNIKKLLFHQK

[6] = molecular target: Glucocorticoid receptor (Homo sapiens) (UniProt P04150); test: GR-EFC Redistribution (AID 451; calls by dose curve; further: potency means the concentration at half of the fitted maximal effect); settings: CHO-K1 GR-EFC translocation, beta-gal luminescence, 2 h
Procedure, shortened: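 CHO-K1 cells stably expressing nuclear-localized β-gal enzyme acceptor and GR fused C-terminally to the enzyme donor fragment; ligand-driven nuclear translocation restores β-gal by complementation. Compounds titrated up to 46 uM final, 2 h at 37 °C; luminescence read.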

[7] = molecular target: Guanine nucleotide-binding protein G(i) subunit alpha-1 (Homo sapiens) (UniProt P63096); test: qHTS Assay for Inhibitors of RGS12 GoLoco Motif Activity (Green Fluorophore) (AID 879; active means well fitted curve in the direction sought with a large enough effect; an effect the other way counts as inactive or inconclusive;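 further: 0% = labeled peptide with Gαi1 and full inhibition = labeled peptide alone without protein; negative values mean loss of peptide binding seen as reduced polarization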)
Sequence of Guanine nucleotide-binding protein G(i) subunit alpha-1 (Homo sapiens) (P63096 whole entry, looked up): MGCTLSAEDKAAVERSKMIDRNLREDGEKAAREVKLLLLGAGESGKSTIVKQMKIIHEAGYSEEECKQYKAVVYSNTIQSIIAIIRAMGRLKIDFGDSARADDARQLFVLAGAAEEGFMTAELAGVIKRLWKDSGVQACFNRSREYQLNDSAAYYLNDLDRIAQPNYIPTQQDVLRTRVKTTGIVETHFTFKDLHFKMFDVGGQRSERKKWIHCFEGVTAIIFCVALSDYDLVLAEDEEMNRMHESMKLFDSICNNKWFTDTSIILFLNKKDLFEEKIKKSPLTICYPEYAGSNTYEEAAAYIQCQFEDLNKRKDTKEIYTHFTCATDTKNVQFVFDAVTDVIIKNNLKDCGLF
Procedure, shortened: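 Fluorescence polarization assay: 50 nM Gαi1 with 10 nM FITC-labeled RGS12 GoLoco peptide in 10 mM Tris pH 7.5, 150 mM NaCl, 0.1 mM GDP, 0.05% NP40, 10 min at room temperature with compound.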

[8] = molecular target: Cytochrome P450 3A4 (Homo sapiens) (UniProt P08684); test: qHTS Assay for Activators of Cytochrome P450 3A4 (AID 885; active means well fitted curve in the direction sought with a large enough effect; an effect the other way counts as inactive or inconclusive; further: nearly all actives have a fitted effect of over 65% in size)
Procedure, shortened: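 Quantitative HTS format: compounds preincubated with 20nM human CYP3A4 and Luciferin-PPXE substrate at KM, reaction started by NADPH regeneration, stopped after 60 min, luciferase luminescence read 20 min later.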

[9] = molecular target: Cytochrome P450 2D6 (Homo sapiens) (UniProt P10635); test: qHTS Assay for Inhibitors and Substrates of Cytochrome P450 2D6 (AID 891; active means well fitted curve in the direction sought with a large enough effect; an effect the other way counts as inactive or inconclusive;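 further: luciferin methyl ether substrate demethylated by CYP2D6 with NADPH regeneration; on the % scale 0 is the no-effect control and ±100 the full control effect; nearly all actives have a fitted effect of over 60% in size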)
Procedure, shortened: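 Human CYP2D6 (5 nM) with 30 uM Luciferin-ME EGE (at Km) in 100 mM KPO4, compound preincubated 10 min, then NADPH regeneration system for 60 min at room temperature. Luciferin read by luminescence; normalized to 1.43 uM quinidine.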

[10] = qHTS Assay for Identification of Small Molecule Agonists for Thrombopoietin (TPO) Signaling Pathway (AID 917; active means well fitted curve in the direction sought with a large enough effect; an effect the other way counts as inactive or inconclusive; further: on the % scale 0 is the no-effect control and ±100 the full control effect)
Procedure, shortened: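 Activators of TPO signaling were sought in murine Ba/F3 cells transfected with the human receptor, using a luciferase gene driven by the Glycoprotein IIb promoter; 24-hr compound exposure at 37 C alongside 26 pM TPO, in IL-3-free medium.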

[11] = molecular target: Muscarinic acetylcholine receptor M1 (Rattus norvegicus) (UniProt P08482); test: qHTS Assay for Antagonists of Acetylcholine Muscarinic M1 Receptor: Kinetic Measurement of Intracellular Calcium Response (AID 943; active means well fitted curve in the direction sought with a large enough effect; an effect the other way counts as inactive or inconclusive;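 further: Fluo-4 calcium signal as peak divided by basal fluorescence over 4 min; nearly all actives have a fitted effect of over 75% in size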)
Sequence of Muscarinic acetylcholine receptor M1 (Rattus norvegicus) (P08482 whole entry, looked up): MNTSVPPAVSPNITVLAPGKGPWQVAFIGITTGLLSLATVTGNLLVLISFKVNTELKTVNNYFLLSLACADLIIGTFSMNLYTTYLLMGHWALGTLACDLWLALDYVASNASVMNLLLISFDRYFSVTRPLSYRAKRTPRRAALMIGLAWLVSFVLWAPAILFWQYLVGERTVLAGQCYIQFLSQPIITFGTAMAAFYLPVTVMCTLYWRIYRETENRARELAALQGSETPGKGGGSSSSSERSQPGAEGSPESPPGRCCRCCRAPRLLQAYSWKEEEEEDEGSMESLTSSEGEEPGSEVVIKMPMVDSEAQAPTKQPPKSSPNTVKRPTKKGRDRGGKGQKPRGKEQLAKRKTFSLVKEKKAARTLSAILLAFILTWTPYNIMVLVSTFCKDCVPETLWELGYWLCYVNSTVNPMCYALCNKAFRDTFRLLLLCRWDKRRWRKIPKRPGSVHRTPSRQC
Procedure, shortened: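 CHO cells stably expressing rat M1 were loaded with no-wash Fluo-4 dye for 1 h at 37C, pre-incubated 10 min with compound, then challenged with EC80 carbachol (100 nM final); kinetic calcium read 4 min, peak/basal ratio.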

[12] = molecular target: Muscarinic acetylcholine receptor M1 (Rattus norvegicus) (UniProt P08482); test: qHTS Assay for Antagonists of Acetylcholine Muscarinic M1 Receptor: Measurement of IP-One Response (AID 944; active means well fitted curve in the direction sought with a large enough effect; an effect the other way counts as inactive or inconclusive; further: nearly all actives have a fitted effect of over 75% in size)
Procedure, shortened: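 CHO cells expressing rat M1 receptor, recovered overnight, were pre-incubated 10 min with compound, then stimulated 30 min with carbachol at EC80 (200 nM) in LiCl-containing buffer, pH 7.4. IP1 accumulation was read by HTRF (620/665 nm).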

[13] = molecular target: Pyruvate kinase (Leishmania mexicana) (UniProt Q27686); test: qHTS Validation Assay for Inhibitors of Leishmania Mexicana Pyruvate Kinase (AID 945; active means well fitted curve in the direction sought with a large enough effect; an effect the other way counts as inactive or inconclusive;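 further: 0% = DMSO only neutral control wells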)
Procedure, shortened: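 qHTS eight-point titrations against 0.2 nM LmPYK (E451W) in imidazole buffer pH 7.2 with 0.5 mM PEP, 0.1 mM ADP; 1 h, room temperature. Readout: PKLight luminescence, normalized to neutral DMSO wells.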

[14] = molecular target: Pyruvate kinase PKM (Homo sapiens) (UniProt P14618); test: qHTS Assay for Activators of Human Muscle Pyruvate Kinase (AID 954; active means well fitted curve in the direction sought with a large enough effect, not every such curve was filed as active;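 further: 0% = uninhibited enzyme and -100% = no enzyme or full thiadiazolimine inhibition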)
Sequence of Pyruvate kinase PKM (Homo sapiens) (P14618 whole entry, looked up): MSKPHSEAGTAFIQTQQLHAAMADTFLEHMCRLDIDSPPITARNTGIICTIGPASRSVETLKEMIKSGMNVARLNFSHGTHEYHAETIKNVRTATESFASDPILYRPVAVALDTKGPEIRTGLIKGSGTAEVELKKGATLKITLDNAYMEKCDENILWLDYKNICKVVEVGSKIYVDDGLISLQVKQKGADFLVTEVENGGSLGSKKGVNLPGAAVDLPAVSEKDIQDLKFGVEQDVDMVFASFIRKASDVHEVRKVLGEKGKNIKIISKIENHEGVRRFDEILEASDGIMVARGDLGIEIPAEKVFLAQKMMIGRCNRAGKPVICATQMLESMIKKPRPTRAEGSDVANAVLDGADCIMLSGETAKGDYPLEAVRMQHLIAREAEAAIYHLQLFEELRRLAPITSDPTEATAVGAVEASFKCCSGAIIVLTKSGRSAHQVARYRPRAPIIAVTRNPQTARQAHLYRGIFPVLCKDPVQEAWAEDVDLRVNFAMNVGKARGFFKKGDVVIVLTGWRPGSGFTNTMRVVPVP
Procedure, shortened: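 Enzyme was run at intermediate activity so both inhibitors and activators could be detected. ATP formed from ADP and PEP by 0.1 nM human PKM2 during a 1 h room-temperature incubation was quantified by coupled luciferase luminescence.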

[15] = molecular target: Alpha-galactosidase A (Homo sapiens) (UniProt P06280); test: Counterscreen for Glucocerebrosidase Inhibitors: qHTS Assay for Human alpha-Galactosidase at pH 4.5 (AID 992; active means well fitted curve in the direction sought with a large enough effect; an effect the other way counts as inactive or inconclusive; further: 0% is about no effect)
Sequence of Alpha-galactosidase A (Homo sapiens) (P06280 whole entry, looked up): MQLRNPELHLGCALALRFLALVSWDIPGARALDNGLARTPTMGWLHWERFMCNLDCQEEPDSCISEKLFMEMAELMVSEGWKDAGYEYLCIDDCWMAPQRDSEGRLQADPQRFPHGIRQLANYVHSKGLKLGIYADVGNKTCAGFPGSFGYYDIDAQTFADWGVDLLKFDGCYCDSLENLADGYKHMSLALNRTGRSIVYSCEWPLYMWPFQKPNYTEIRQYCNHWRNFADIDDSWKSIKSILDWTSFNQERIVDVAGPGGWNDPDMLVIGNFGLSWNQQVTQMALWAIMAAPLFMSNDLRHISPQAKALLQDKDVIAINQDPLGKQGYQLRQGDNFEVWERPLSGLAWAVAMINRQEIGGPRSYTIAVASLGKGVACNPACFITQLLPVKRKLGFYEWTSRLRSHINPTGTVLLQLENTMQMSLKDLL
Procedure, shortened: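 Read-out is 4-methylumbelliferone fluorescence (365 nm excitation, 440 nm emission) after a pH 10 NaOH/glycine stop. Reactions held 2 nM enzyme and 80 uM substrate at pH 4.5 for 20 min at room temperature.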

[16] = molecular target: alpha-glucosidase (Oryza sativa, rice) (UniProt Q653V4); test: Counterscreen for Glucocerebrosidase Inhibitors: qHTS Assay for Rice alpha-Glucosidase at pH 5.0 (AID 997; active means well fitted curve in the direction sought with a large enough effect; an effect the other way counts as inactive or inconclusive;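 further: 0% = full activity with enzyme and -100% = basal without enzyme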)
Procedure, shortened: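 Rice alpha-glucosidase (4 nM final) with 400 uM 4-methylumbelliferyl-alpha-D-glucopyranoside in citrate buffer pH 5.0, 20 min at room temperature, stopped at pH 10; fluorescence 365/440 nm, compounds 0.7 nM–77 uM, AC50 from Hill fits.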

[17] = molecular target: Mitogen-activated protein kinase 10 (Mus musculus) (UniProt Q61831); test: JNK3 AlphaScreen Assay (AID 530)
Procedure, shortened: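 JNK3 came from HepG2 lysates pre-activated with IL-1beta and TNF-alpha and phosphorylated biotinylated GST-cJun (1-79) at 10 uM ATP, pH 7.6, room temperature. Compounds were titrated. AlphaScreen signal used anti-phospho-cJun (Ser73) antibody.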

[18] = molecular target: Cytochrome P450 2C9 (Homo sapiens) (UniProt P11712); test: qHTS Assay for Inhibitors and Substrates of Cytochrome P450 2C9 (AID 883; active means well fitted curve in the direction sought with a large enough effect; an effect the other way counts as inactive or inconclusive; further: nearly all actives have a fitted effect of over 60% in size)
Sequence of Cytochrome P450 2C9 (Homo sapiens) (P11712 whole entry, looked up): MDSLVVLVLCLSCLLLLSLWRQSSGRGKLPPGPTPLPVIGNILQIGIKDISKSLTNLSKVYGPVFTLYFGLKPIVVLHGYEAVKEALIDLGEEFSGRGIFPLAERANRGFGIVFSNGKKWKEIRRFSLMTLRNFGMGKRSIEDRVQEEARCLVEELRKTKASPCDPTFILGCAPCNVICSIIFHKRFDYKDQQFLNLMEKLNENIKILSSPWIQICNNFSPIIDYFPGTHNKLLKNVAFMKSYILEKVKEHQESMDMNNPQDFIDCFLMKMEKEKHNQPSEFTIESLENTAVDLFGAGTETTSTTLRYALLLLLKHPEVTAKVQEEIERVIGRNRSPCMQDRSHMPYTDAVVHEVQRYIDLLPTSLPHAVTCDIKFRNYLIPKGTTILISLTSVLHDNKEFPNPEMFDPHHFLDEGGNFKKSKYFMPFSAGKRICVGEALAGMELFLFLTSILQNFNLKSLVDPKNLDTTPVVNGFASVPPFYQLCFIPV
Procedure, shortened: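 CYP2C9 deoxyluciferin hydroxylation, 37C, 60 min with NADPH regeneration; 10nM enzyme, 100uM Luciferin-H (KM). Glo detection reagent stopped reaction; luminescence normalized to sulphaphenazole (57uM) full inhibition.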

[19] = molecular target: 3',5'-cyclic-AMP phosphodiesterase 4B (Homo sapiens) (UniProt Q07343); test: qHTS Assay for Inhibitors of PDE-IV (AID 607; active means well fitted activation curve with a large enough effect in the main read-out, with a control signal flat, not every such curve was filed as active; further: % of control where 0% means no effect)
Sequence of 3',5'-cyclic-AMP phosphodiesterase 4B (Homo sapiens) (Q07343 whole entry, looked up): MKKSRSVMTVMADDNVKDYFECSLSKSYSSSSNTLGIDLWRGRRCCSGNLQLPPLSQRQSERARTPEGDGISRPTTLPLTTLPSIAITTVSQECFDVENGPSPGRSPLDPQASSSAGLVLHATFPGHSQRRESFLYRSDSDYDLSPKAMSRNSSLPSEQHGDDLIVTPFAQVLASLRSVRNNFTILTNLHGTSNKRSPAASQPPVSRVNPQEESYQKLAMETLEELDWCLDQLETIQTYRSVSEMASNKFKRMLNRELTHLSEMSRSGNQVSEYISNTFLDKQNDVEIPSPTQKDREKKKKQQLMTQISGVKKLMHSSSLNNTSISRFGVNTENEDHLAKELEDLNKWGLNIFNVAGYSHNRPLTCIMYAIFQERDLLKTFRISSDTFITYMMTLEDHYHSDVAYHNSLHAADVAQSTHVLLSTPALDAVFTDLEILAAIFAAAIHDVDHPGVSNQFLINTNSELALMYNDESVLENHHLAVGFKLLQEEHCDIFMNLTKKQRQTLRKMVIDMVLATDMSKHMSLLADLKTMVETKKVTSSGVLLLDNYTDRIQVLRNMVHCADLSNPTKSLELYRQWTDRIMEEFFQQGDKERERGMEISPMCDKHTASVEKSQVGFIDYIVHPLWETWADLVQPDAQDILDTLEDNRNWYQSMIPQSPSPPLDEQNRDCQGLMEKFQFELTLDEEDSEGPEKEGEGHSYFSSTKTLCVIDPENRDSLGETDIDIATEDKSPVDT
Procedure, shortened: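 Live HEK293 cells with a modified cyclic nucleotide-gated (CNG) channel report intracellular cAMP via membrane-potential dye fluorescence (ex 535/em 590 nm). Endogenous PDE-IV was targeted. Compounds were tested at up to 22.9 uM final; RO 20-1724 100 uM served as control.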

[20] = molecular target: Cytochrome P450 2C19 (Homo sapiens) (UniProt P33261); test: qHTS Assay for Inhibitors and Substrates of Cytochrome P450 2C19 (AID 899; active means well fitted curve in the direction sought with a large enough effect; an effect the other way counts as inactive or inconclusive; further: on the % scale 0 is the no-effect control and ±100 the full control effect; nearly all actives have a fitted effect of over 60% in size)
Sequence of Cytochrome P450 2C19 (Homo sapiens) (P33261 whole entry, looked up): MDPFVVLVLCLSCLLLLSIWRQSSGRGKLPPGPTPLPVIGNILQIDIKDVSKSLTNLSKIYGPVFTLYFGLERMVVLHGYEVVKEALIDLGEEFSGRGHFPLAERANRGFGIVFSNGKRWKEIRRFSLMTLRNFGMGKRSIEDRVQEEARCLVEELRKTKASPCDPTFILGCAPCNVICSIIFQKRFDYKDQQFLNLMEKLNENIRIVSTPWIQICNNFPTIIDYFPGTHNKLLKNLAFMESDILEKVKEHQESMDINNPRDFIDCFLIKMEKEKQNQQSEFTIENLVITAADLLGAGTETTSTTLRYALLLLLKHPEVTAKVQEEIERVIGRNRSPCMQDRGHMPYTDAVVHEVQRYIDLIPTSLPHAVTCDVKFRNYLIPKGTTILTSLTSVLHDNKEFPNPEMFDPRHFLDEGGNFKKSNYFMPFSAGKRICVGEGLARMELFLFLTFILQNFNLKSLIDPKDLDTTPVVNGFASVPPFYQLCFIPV
Procedure, shortened: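 In 50mM KPO4, the reaction held 5nM enzyme and KM-level (10uM) Luciferin-H EGE; it ran 60 min at 37C after NADPH regeneration and a 10 min compound preincubation. Luminescence values were scaled to 57uM ketoconazole as complete inhibition.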

[21] = qHTS Assay for Identification of Small Molecule Antagonists for NFkB Signaling Pathway (AID 895; active means well fitted inhibition curve with a large enough effect in the signal ratio, with a control signal flat, not every such curve was filed as active; the % refers to the signal ratio; further: on the % scale 0 is the no-effect control and ±100 the full control effect)
Procedure, shortened: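 NFkB-bla ME-180 cervical carcinoma cells with beta-lactamase reporter under NFkB response element; compounds added, then TNF alpha at 10 pM final (EC50), 5 h at 37 C. LiveBLAzer substrate 2 h, room temperature; emission 460/530 nm at 405 nm excitation.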

C=C[C@@]1(C)CC(=O)[C@@]2(O)[C@@]3(C)[C@H](O)CCC(C)(C)[C@@H]3[C@H](O)[C@H](OC(C)=O)[C@]2(C)O1
inactive: activity change, negative = inhibition [1] -15.8% [at 38 µM] | Potency [2] | activity change, negative = inhibition [3] 5.97% [at 38 µM] | activity, negative = inhibition [4] 9.83% [at 38 µM] | Potency [5] > 46 µM | Potency [6] > 46 µM | outcome [7] | Potency [8] | Potency [9] | outcome [10] | Potency [11] | Potency [12] | outcome [13] | outcome [14] | outcome [15] | Potency [16]

C=C[C@H]1CN2CC[C@@H]1C[C@H]2[C@@H](O)c1ccnc2ccc(OC)cc12
inactive: activity change, negative = inhibition [1] -5.24% [at 17.2 µM] | Potency [2] | activity change, negative = inhibition [3] -13% [at 17.2 µM] | activity, negative = inhibition [4] -9.97% [at 17.2 µM] | Potency [17] | outcome [18]

Nc1ccn([C@H]2CC[C@H](CO)O2)c(=O)n1
inactive: activity change, negative = inhibition [1] 15.8% [at 38 µM] | Potency [2] | activity change, negative = inhibition [3] 5.71% [at 38 µM] | activity, negative = inhibition [4] -0.228% [at 38 µM] | Potency [17] | Potency [19] | Potency [18] | Potency [20]

C=C/C(C)=C/[C@]1(C)SC(=O)C(C)=C1O
inactive: activity change, negative = inhibition [1] -3.15% [at 38 µM] | Potency [2] | activity change, negative = inhibition [3] 11.1% [at 38 µM] | activity, negative = inhibition [4] -7.1% [at 38 µM] | Potency [5] > 46 µM | Potency [19] | outcome [7] | Potency [21] | outcome [10] | Potency [12] | outcome [14] | Potency [16]

CCN(CC)[C@@H](C)C(=O)N1c2ccccc2Sc2ccccc21
inactive: activity change, negative = inhibition [1] 14.4% [at 38 µM] | Potency [2] | Potency [5] > 46 µM | Potency [6] > 46 µM | Potency [17] | Potency [19] | Potency [18]
active: activity change, negative = inhibition [3] -74.6% [at 38 µM]

CCC[C@@H]1O[C@@H]2C[C@@H]3[C@@H]4CCC5=CC(=O)C=C[C@@]5(C)[C@H]4[C@H](O)C[C@@]3(C)[C@@]2(C(=O)CO)O1
inactive: activity change, negative = inhibition [1] 8.13% [at 38 µM] | Potency [2] | activity change, negative = inhibition [3] 9.04% [at 38 µM] | activity, negative = inhibition [4] 6.66% [at 38 µM] | Potency [17] | Potency [19] | Potency [20]

C[C@@H]1C[C@@H]2[C@H]3CCC4=CC(=O)C=C[C@]4(C)[C@]3(Cl)[C@@H](O)C[C@@]2(C)[C@@]1(O)C(=O)CO
inactive: activity change, negative = inhibition [1] 12.5% [at 38 µM] | Potency [2] | activity change, negative = inhibition [3] 6.53% [at 38 µM] | activity, negative = inhibition [4] 3.18% [at 38 µM] | Potency [17] | Potency [19] | outcome [7] | outcome [10] | outcome [13] | outcome [14] | outcome [15] | Potency [16]

C[C@@]12C=CC(=O)C=C1CC[C@@H]1C2=CC[C@]2(C)[C@@H]1CC[C@H]2C(=O)CN1CCN(c2cc(N3CCCC3)nc(N3CCCC3)n2)CC1
inactive: activity change, negative = inhibition [1] 13.8% [at 38 µM] | activity change, negative = inhibition [3] -21.1% [at 38 µM] | activity, negative = inhibition [4] 9.08% [at 38 µM] | Potency [6] > 46 µM | Potency [19] | outcome [10] | outcome [14] | outcome [15] | Potency [16]
active: Potency [2] 12.6 µM
